Source: PubChem BioAssay (Tox21)
Unmarked numbers belong to inactive results. Records with an inconclusive call do not appear. Where a call stands in place of a potency, no number is given. Active and inactive are the calls of the source. Unless noted, calls follow the shape of the full dose curve.

How the values were obtained:
[1] = Nuclear factor erythroid 2-related factor 2/antioxidant responsive element (Nrf2/ARE) small molecule agonists: qHTS cell viability counter screen in human keratinocytes (AID 1919968; active = well fitted curve in the direction sought with a large enough effect in the repeat runs; an effect the other way counts as inactive or inconclusive; also: nearly all actives have a fitted effect of over 55% in size; also: potency is read from the fitted curve at half-maximal effect)
In short: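 HaCaT ARE reporter line, 1,500 cells/well; 5 h settle, 37 C/5% CO2; cpd in DMSO pinned; 23 h exposure; CellTiter-Fluor, 1 h; fluorescence.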

[2] = molecular target: KiSS-1 receptor (Homo sapiens) (UniProt Q969F8); experiment: Human kisspeptin (KISS1R) small molecule agonists, calcium flux assay in KISS1R-HEK293 cells (AID 1920064; active = well fitted curve in the direction sought with a large enough effect in the repeat runs; an effect the other way counts as inactive or inconclusive)
In short: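 Stable human KISS1R HEK293 line; 18 h plating, 37 C/5% CO2; calcium dye 1 h 37 C; compound pin transfer; kinetic fluorescence Ex/Em 480/540, 3 min.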

[3] = p53 small molecule agonists, cell-based qHTS assay with human liver microsomes: qHTS cell viability counter screen (AID 1963579); also: nearly all actives have a fitted effect of over 45% in size
In short: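 Cytotoxicity counter screen: p53RE-bla, 4,000 cells/well; 5 h settle, 37 C/5% CO2; cpd + HLM 0.5 mg/mL + NADPH 0.5 mg/mL (final); 16 h, 37 C; CellTiter-Glo, 30 min RT, luminescence.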

[4] = p53 small molecule agonists, cell-based qHTS assay: qHTS cell viability counter screen (AID 1963581); also: nearly all actives have a fitted effect of over 45% in size
In short: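 HCT-116 p53RE-bla cells, 4,000/well, plated 5 h before compound pin transfer; 16 h at 37 C; bla substrate 2 h RT; then CellTiter-Glo, 30 min RT, luminescence.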

[5] = molecular target: 5-hydroxytryptamine receptor 2A (Homo sapiens) (UniProt P28223); experiment: 5-hydroxytryptamine receptor 2A (HTR2A) small molecule antagonists, cell-based qHTS assay (AID 1963586); also: nearly all actives have a fitted effect of over 45% in size
In short: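 Antagonist-mode intracellular calcium assay: DOI (4 nM) added after 5 min compound pre-incubation at room temperature to dye-loaded HTR2A-CHO cells. Fluorescence followed for 3 min, sampled every second.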

[6] = molecular target: 5-hydroxytryptamine receptor 2A (Homo sapiens) (UniProt P28223); experiment: 5-hydroxytryptamine receptor 2A (HTR2A) small molecule agonists, cell-based qHTS assay (AID 1963587); also: nearly all actives have a fitted effect of over 30% in size; also: potency is read from the fitted curve at half-maximal effect
In short: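 CHO cells stably expressing human HTR2A, plated 18 h, loaded with calcium dye 1 h at 37 C. Agonist mode: compounds added and intracellular calcium fluorescence recorded kinetically for 2 min at 1 sec intervals.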

[7] = molecular target: Muscarinic acetylcholine receptor M1 (Homo sapiens) (UniProt P11229); experiment: Cholinergic receptor muscarinic 1 (CHRM1) small molecule antagonists, cell-based qHTS assay (AID 1963588); also: nearly all actives have a fitted effect of over 40% in size
In short: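 CHRM1-CHO calcium-flux assay, antagonist mode. Cells were seeded 18 h, dye-loaded 1 h at 37 C and given compound for 5 min at RT, then acetylcholine was added at 50nM. FDSS fluorescence was read 3 min; 15 concentrations, three runs.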

[8] = molecular target: Muscarinic acetylcholine receptor M1 (Homo sapiens) (UniProt P11229); experiment: Cholinergic receptor muscarinic 1 (CHRM1) small molecule agonists, cell-based qHTS assay (AID 1963589); also: nearly all actives have a fitted effect of over 35% in size
In short: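 Human M1 in stable CHO line; 18 h plating, 1 h dye load 37 C; cpd added (agonist mode); Ca2+ fluorescence kinetic read, 1 s intervals; 15 conc, 3 runs.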

[9] = cAMP Responsive Elements (CRE) small molecule agonists, cell-based qHTS assay (AID 1963590)
In short: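 HEK 293T CRE-bla, 2,000 cells/well, 18 h preincubation 37 C/5% CO2; cpds (DMSO) pinned, 3 h; LiveBLAzer B/G FRET substrate, 2 h RT.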

[10] = cAMP Responsive Elements (CRE) small molecule antagonists, cell-based qHTS assay (AID 1963591; active = well fitted inhibition curve with a large enough effect in the signal ratio in the repeat runs, not every such curve was filed as active; the % refers to the signal ratio)
In short: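 Beta-lactamase reporter read by FRET substrate (LiveBLAzer B/G) after 2 h at room temperature. CRE-bla HEK293T cells had received compound plus 0.25 uM (final) NKH477 for 3 h at 37 °C.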

[11] = molecular target: Beta-2 adrenergic receptor (Homo sapiens) (UniProt P07550); experiment: Adrenergic beta2 receptor (ADRB2) small molecule antagonists, cell-based qHTS assay (AID 1963592); also: nearly all actives have a fitted effect of over 50% in size; also: potency is read from the fitted curve at half-maximal effect
In short: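 Cells (CHO, stable ADRB2 overexpression) incubated 18-20hr at 37C; compounds added from DMSO; agonist mix (1nM isoproterenol, 100uM IBMX, 25uM Ro-20-1724) added; 0.5hr RT; d2-cAMP and anti-cAMP-cryptate added; 1hr RT; 665/615 nm read.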

[12] = molecular target: Beta-2 adrenergic receptor (Homo sapiens) (UniProt P07550); experiment: Adrenergic beta2 receptor (ADRB2) small molecule agonists, cell-based qHTS assay (AID 1963593);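 also: CHO cells stably overexpressing human ADRB2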
In short: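 CHO cells stably over-expressing ADRB2 were plated overnight at 37C, then dosed with compounds plus a stimulation mix containing 100uM IBMX and 25uM Ro-20-1724 for 0.5hr at room temperature. cAMP was measured by HTRF competition, 1hr.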

[13] = molecular target: D(2) dopamine receptor (Homo sapiens) (UniProt P14416); experiment: Dopamine D2 receptor (DRD2) small molecule agonists, cell-based qHTS assay (AID 1963594); also: nearly all actives have a fitted effect of over 35% in size
In short: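 HEK293 cells stably expressing human DRD2, pre-treated with PDE inhibitor Ro20-1724 (0.1 mM final) and compound 10 min at room temperature, then stimulated with NKH477 (200nM […]) for 30 min. cAMP read by HTRF (665/620 nm).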

[14] = molecular target: D(2) dopamine receptor (Homo sapiens) (UniProt P14416); experiment: Dopamine D2 receptor (DRD2) small molecule antagonists, cell-based qHTS assay (AID 1963595; active = well fitted inhibition curve with a large enough effect in the signal ratio in the repeat runs, with a control signal flat; the % refers to the signal ratio)
In short: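 Stable D2 receptor HEK293 line, 24 h after seeding. Compound preincubated 10 min, then quinpirole (12 nM) with forskolin analogue NKH477 (200 nM), 30 min, room temperature. Detection by time-resolved FRET of cAMP.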

[15] = p53 small molecule agonists, cell-based qHTS assay with rat liver microsomes (AID 1963578)
In short: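 Cells carrying a p53 response element–beta-lactamase reporter were plated and rested 5 h, then dosed with compound in DMSO plus rat liver microsomes and NADPH, each at 0.5 mg/mL final. After 16 h at 37 C, LiveBLAzer substrate was added for 2 h.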

[16] = p53 small molecule agonists, cell-based qHTS assay with rat liver microsomes: qHTS cell viability counter screen (AID 1963580); also: nearly all actives have a fitted effect of over 45% in size
In short: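 p53RE-bla HCT-116 cells were exposed 16 h at 37 C to compounds with rat liver microsomes (0.5 mg/mL) and NADPH (0.5 mg/mL). Viability was measured in the same wells as ATP content by CellTiter-Glo luminescence.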

[17] = p53 small molecule agonists, cell-based qHTS assay (AID 1963582; active = well fitted activation curve with a large enough effect in the signal ratio in the repeat runs, not every such curve was filed as active; the % refers to the signal ratio)
In short: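 Reporter line: p53RE-bla. Pre-incubation 5 h, 37 C, 5% CO2; compound (DMSO, pin tool) 16 h, 37 C; B/G FRET substrate 2 h RT; fluorescence intensity read.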

[18] = G protein-coupled receptor (GPCR) small molecule agonists, calcium flux assay: HEK293 wild type cell line counter screen (AID 1920065)
In short: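 Kinetic fluorescence at Ex/Em 480/540, recorded every second over 3 min, served as the read-out after compound addition. Each compound was tested at 15 concentrations in triplicate on cells pre-loaded with calcium dye for 1 h.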

[19] = p53 small molecule agonists, cell-based qHTS assay with human liver microsomes (AID 1963577)
In short: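 Fluorescence of the beta-lactamase reporter in p53RE-bla cells, detected with LiveBLAzer substrate (2 h, room temperature, dark), served as the read-out after 16 h compound exposure at 37 C with human liver microsomes and NADPH, each 0.5 mg/mL final.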

[20] = molecular target: Gonadotropin-releasing hormone receptor (Homo sapiens) (UniProt P30968); experiment: Human gonadotropin-releasing hormone receptor (GnRHR) small molecule agonists, calcium flux assay in GnRHR-HEK293 cells (AID 1920063); also: nearly all actives have a fitted effect of over 35% in size
In short: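 GnRHR-HEK293, 1500 cells/well, 18 h 37 C/5% CO2; Ca dye 1 h 37 C; cpd pinned (DMSO), agonist mode; kinetic FL 480/540, 3 min, 1 s reads; 15 conc, n=3.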

D(2) dopamine receptor (Homo sapiens), sequence (P14416 whole entry, looked up): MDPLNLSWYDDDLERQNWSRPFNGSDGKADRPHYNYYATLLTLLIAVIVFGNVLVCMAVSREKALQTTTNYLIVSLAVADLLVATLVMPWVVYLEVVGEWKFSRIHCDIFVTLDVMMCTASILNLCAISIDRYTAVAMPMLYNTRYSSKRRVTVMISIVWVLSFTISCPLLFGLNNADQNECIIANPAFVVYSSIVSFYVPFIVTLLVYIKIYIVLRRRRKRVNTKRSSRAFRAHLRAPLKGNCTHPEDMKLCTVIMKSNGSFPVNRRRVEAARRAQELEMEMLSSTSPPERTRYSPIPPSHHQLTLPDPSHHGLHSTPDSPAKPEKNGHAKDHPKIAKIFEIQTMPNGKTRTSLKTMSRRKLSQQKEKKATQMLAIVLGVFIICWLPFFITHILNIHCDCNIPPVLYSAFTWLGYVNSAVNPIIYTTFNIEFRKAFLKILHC
Muscarinic acetylcholine receptor M1 (Homo sapiens), sequence (P11229 whole entry, looked up): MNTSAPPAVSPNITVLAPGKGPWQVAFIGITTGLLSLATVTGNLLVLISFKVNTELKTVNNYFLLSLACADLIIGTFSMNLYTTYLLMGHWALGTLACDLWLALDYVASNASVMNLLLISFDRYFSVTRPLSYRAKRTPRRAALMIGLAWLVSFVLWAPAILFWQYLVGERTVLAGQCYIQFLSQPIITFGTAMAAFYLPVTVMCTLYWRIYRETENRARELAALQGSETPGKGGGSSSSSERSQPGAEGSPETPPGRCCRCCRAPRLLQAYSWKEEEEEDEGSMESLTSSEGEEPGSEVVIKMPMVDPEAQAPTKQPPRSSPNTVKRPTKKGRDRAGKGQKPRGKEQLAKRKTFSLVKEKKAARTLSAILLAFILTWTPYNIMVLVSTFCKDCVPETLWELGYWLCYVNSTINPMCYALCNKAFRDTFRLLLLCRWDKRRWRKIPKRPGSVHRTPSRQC
Beta-2 adrenergic receptor (Homo sapiens), sequence (P07550 whole entry, looked up): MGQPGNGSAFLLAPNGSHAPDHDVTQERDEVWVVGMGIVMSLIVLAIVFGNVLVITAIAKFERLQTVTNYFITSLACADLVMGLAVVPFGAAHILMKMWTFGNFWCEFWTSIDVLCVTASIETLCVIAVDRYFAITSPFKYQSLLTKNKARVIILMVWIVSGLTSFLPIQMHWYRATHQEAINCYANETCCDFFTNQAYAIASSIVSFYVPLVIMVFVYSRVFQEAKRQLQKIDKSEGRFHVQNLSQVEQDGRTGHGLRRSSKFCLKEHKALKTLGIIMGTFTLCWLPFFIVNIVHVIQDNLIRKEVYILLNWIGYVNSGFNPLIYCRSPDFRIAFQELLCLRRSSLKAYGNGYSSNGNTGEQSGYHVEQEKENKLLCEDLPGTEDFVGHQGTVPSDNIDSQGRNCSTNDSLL
Gonadotropin-releasing hormone receptor (Homo sapiens), sequence (P30968 whole entry, looked up): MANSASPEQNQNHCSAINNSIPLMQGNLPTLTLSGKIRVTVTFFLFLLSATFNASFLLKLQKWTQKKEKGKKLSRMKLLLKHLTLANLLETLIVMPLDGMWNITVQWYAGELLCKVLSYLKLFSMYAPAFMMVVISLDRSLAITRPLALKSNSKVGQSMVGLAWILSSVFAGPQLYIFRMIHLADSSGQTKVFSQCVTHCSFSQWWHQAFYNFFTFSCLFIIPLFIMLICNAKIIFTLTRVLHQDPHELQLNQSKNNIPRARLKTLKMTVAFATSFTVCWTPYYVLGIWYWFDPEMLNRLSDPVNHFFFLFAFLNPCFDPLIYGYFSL
KiSS-1 receptor (Homo sapiens), sequence (Q969F8 whole entry, looked up): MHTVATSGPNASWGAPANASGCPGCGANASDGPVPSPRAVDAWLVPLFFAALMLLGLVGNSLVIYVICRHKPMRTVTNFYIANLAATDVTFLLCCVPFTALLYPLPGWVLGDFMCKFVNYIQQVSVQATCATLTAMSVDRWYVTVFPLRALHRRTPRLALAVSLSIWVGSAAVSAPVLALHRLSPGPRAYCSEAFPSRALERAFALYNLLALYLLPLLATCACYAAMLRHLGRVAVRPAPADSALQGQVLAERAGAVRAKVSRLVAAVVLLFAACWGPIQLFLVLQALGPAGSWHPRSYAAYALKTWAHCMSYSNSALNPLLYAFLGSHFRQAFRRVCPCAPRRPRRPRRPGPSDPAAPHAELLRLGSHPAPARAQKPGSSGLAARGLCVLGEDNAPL
5-hydroxytryptamine receptor 2A (Homo sapiens), sequence (P28223 whole entry, looked up): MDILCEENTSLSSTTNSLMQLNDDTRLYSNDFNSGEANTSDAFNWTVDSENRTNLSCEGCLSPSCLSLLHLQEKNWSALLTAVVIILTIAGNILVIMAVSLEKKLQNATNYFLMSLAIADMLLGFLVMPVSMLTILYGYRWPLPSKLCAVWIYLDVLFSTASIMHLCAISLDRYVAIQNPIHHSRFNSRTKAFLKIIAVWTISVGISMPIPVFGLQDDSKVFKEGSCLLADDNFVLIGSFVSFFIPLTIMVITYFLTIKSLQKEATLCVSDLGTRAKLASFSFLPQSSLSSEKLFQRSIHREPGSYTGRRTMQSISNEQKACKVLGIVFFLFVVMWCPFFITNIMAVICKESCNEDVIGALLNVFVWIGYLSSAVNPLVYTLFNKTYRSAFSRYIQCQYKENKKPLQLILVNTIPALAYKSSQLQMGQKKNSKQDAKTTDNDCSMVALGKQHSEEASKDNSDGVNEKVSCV

| SMILES | Potency [1] | Potency [2] | Potency [3] | Potency [4] | Potency [5] | Potency [6] | Potency [7] | Potency [8] | Potency [9] | Potency [10] | Potency [11] | Potency [12] | Potency [13] | Potency [14] | Potency [15] | Potency [16] | Potency [17] | Potency [18] | Potency [19] | Potency [20] |
| --- | --- | --- | --- | --- | --- | --- | --- | --- | --- | --- | --- | --- | --- | --- | --- | --- | --- | --- | --- | --- |
| N[C@@H]1CONC1=O | inactive | inactive | inactive | inactive | inactive | inactive | inactive | inactive | inactive | inactive | inactive | inactive | inactive | inactive |  |  |  |  |  |  |
| C[C@H]1C[C@H]2[C@@H]3CCC4=CC(=O)C=C[C@]4(C)[C@@]3(Cl)[C@@H](O)C[C@]2(C)[C@@]1(O)C(=O)CO | inactive | inactive | inactive | inactive |  |  |  |  |  |  | inactive |  | inactive | inactive | inactive | inactive | inactive |  |  |  |
| CCCCCCCCCOC(=O)CCCCC(=O)OCCCCCCC | inactive | inactive | inactive | inactive | inactive |  | inactive |  | inactive | inactive | 15.4 µM (active) | inactive | inactive | inactive | inactive | inactive |  |  |  |  |
| CN1C[C@H]2c3ccccc3Oc3ccc(Cl)cc3[C@@H]2C1 | inactive | inactive | inactive |  | inactive | 23.9 µM (active) |  | inactive | inactive | inactive |  |  | inactive |  |  | inactive |  | inactive |  |  |
| Fc1ccccc1[C@@H](F)COC1CCC(Nc2ncnc3[nH]ncc23)CC1 (stereo partly specified) | inactive | inactive |  | inactive |  | inactive | inactive | inactive |  |  | inactive | inactive | inactive | inactive | inactive | inactive |  |  | inactive |  |
| O=C(N[C@@H](c1ccccc1)[C@@H]1CCCCN1)c1cccc(C(F)(F)F)c1Cl | 43.3 µM (active) | inactive | inactive | inactive |  |  | inactive | inactive |  |  | inactive |  | inactive | inactive |  | inactive |  |  |  |  |
| C=CC(=O)OCCC#N | inactive | inactive | inactive | inactive | inactive | inactive | inactive | inactive | inactive | inactive | inactive | inactive | inactive | inactive | inactive | inactive | inactive | inactive | inactive | inactive |
| Cc1ccc2ccc(Cl)cc2n1 | inactive | inactive | inactive | inactive | inactive | inactive | inactive | inactive | inactive | inactive | inactive |  | inactive | inactive | inactive | inactive | inactive | inactive | inactive | inactive |
| CC(=O)OCC=C(C)C | inactive | inactive | inactive | inactive | inactive | inactive | inactive | inactive | inactive | inactive | inactive | inactive | inactive | inactive | inactive | inactive | inactive | inactive | inactive | inactive |
